Results as given in PubChem BioAssay (Tox21).
A number with no mark means an inactive call. Inconclusive results are not listed. Entries that show only a call come without a potency. The source made the active and inactive calls. Unless noted, calls come from the whole dose curve; as a rule, active = well fitted curve in the direction sought with a large enough effect in the repeat runs; inconclusive = weak or mixed curves; inactive = no such curve, though single readings can be large; an effect the other way counts as inactive or inconclusive.

Key:
[1] = biological target: Luciferin 4-monooxygenase (Photinus pyralis) (UniProt P08659); assay: qHTS assay to identify small molecule inhibitors of firefly luciferase (AID 1224835); note: nearly all actives have a fitted effect of over 25% in size; note: potency is the fitted concentration of half-maximal effect
Luciferin 4-monooxygenase (Photinus pyralis), sequence (P08659 whole entry, looked up): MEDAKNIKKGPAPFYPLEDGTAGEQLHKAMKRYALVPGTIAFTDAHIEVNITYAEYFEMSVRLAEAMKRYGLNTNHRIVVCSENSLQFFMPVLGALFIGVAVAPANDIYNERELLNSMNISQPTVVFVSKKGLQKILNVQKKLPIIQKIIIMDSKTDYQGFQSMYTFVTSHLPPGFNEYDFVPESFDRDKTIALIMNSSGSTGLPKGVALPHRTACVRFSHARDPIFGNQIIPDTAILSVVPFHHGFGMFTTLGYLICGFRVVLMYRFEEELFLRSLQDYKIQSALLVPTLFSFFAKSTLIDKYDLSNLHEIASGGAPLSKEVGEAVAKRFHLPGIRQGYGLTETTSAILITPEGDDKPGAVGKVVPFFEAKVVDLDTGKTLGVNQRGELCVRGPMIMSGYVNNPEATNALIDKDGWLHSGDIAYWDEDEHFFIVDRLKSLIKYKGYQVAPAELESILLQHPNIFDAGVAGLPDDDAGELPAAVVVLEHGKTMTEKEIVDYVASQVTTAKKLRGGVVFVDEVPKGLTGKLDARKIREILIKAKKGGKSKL
In short: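 Quantitative HTS format; KM concentrations of both substrates. Purified P. pyralis FLuc activity quantified from luminescence images.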

[2] = qHTS assay to identify small molecule agonists of the constitutive androstane receptor (CAR) signaling pathway - cell viability counter screen (AID 1224836); note: nearly all actives have a fitted effect of over 45% in size; note: potency is the fitted concentration of half-maximal effect
In short: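 Viability read-out: CellTiter-Fluor fluorescence after 23 h compound exposure at 37 C/5% CO2 in double-stable HepG2-CYP2B6-hCAR cells, with PK11195 present at 0.75 uM final; compounds tested in 15-point titration.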

[3] = qHTS assay to identify small molecule antagonists of the constitutive androstane receptor (CAR) signaling pathway - cell viability counter screen (AID 1224837); note: nearly all actives have a fitted effect of over 45% in size; note: potency is the fitted concentration of half-maximal effect
In short: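 Read-out: CellTiter-Fluor fluorescence after 23 hr at 37 C/5% CO2. Cells: HepG2 double-stable for hCAR and CYP2B6-2.2kb. Compounds tested at 15 concentrations in the presence of CITCO, final concentration 50 nM.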

[4] = biological target: Nuclear receptor subfamily 1 group I member 3 (Homo sapiens) (UniProt Q14994); assay: qHTS assay to identify small molecule antagonists of the constitutive androstane receptor (CAR) signaling pathway (AID 1224838);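 note: HepG2 cells stably expressing hCAR with CYP2B6 luciferase reporter stimulated by CITCO; nearly all actives have a fitted effect of over 40% in size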; note: potency is the fitted concentration of half-maximal effect
Nuclear receptor subfamily 1 group I member 3 (Homo sapiens), sequence (Q14994 whole entry, looked up): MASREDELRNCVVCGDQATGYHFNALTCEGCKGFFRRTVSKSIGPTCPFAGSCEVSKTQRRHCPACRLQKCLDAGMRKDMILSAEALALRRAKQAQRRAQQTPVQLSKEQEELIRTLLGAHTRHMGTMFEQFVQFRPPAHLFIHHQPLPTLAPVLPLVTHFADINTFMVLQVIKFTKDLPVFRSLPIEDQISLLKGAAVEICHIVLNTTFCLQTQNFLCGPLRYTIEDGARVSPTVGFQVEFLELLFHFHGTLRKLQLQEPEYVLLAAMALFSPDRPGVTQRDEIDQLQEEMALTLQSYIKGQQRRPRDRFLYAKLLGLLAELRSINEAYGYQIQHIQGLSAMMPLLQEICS
In short: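 Read-out: ONE-Glo luciferase luminescence after 30 min at room temperature. HepG2-CYP2B6-hCAR double-stable cells, compounds in 15-point titration plus 50 nM CITCO final, 24 h at 37 C/5% CO2.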

[5] = biological target: Nuclear receptor subfamily 1 group I member 3 (Homo sapiens) (UniProt Q14994); assay: qHTS assay to identify small molecule agonists of the constitutive androstane receptor (CAR) signaling pathway (AID 1224839); note: nearly all actives have a fitted effect of over 15% in size; note: potency is the fitted concentration of half-maximal effect;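 for activation: HepG2 cells stably carrying human CAR and a CYP2B6 luciferase reporter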
In short: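 Luminescence read-out (ONE-Glo, 30 min, room temperature) from double-stable HepG2-CYP2B6-hCAR cells exposed 24 h to 15-point compound series in presence of 0.75 uM PK11195 final.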

[6] = qHTS assay to identify small molecule antagonists of the estrogen related receptor signaling pathway with the pleiotropic PPARgamma coactivator (PGC) from Tox21 10K library - cell viability counter screen (AID 1224840; active = well fitted cell-killing curve with a large enough effect in the repeat runs, not every such curve was filed as active; note: nearly all actives have a fitted effect of over 40% in size; note: potency is the fitted concentration of half-maximal effect)
In short: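 Fluorescence read-out of CellTiter-Fluor viability reagent, added after cells had been exposed to compound in DMSO for 17.5 h at 37 C; 30 min development at 37 C/5% CO2. Cells: PGC/ERR line, 2,000/well.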

[7] = qHTS assay to identify small molecule agonists of the estrogen related receptor signaling pathway with the pleiotropic PPARgamma coactivator (PGC) from Tox21 10K library (AID 1224842); note: nearly all actives have a fitted effect of over 15% in size
In short: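 PGC/ERR reporter cells (NTP line) were seeded 2,000 per well, rested 6 h at 37 C/5% CO2, then pin-dosed with compounds in DMSO for 18 h at 37 C; luciferase read by One-Glo luminescence after 30 min at room temperature.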

[8] = qHTS assay to identify small molecule agonists of the hypoxia (HIF-1) signaling pathway - cell viability counter screen (AID 1224844; calls by dose curve; note: nearly all actives have a fitted effect of over 50% in size; note: potency is the fitted concentration of half-maximal effect)
In short: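 CellTiter-Glo luminescence read-out, 30 min RT, taken in the same wells as the beta-lactamase HRE reporter assay; HRE-bla ME-180 cells, 0.5% dialyzed FBS, 17 hr compound treatment at 37C, 5% CO2.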

[9] = qHTS assay to identify small molecule agonists of H2AX (AID 1224845; active = well fitted activation curve with a large enough effect in the signal ratio in the repeat runs, not every such curve was filed as active; the % refers to the signal ratio)
In short: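 Wild-type CHO-K1 cells plated overnight, then exposed 3 hr at 37C to compounds at 15 concentrations (0.76% DMSO). Lysed, then HTRF anti-pH2AX(S139)-cryptate/anti-H2AX-d2 detection after 24 hr at room temperature; emissions 665 and 620 nm.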

[10] = qHTS assay to identify small molecule agonists of the hypoxia (HIF-1) signaling pathway (AID 1224846; active = well fitted activation curve with a large enough effect in the signal ratio in the repeat runs, not every such curve was filed as active; the % refers to the signal ratio)
In short: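 Beta-lactamase FRET read-out (CCF4-AM substrate) from ME-180 cells carrying an HRE-driven bla reporter, after 17 hrs compound exposure at 37C/5% CO2. Cells were seeded at 2,000 per well in 0.5% dialyzed FBS medium and preincubated 5 hrs.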

[11] = qHTS assay to identify small molecule agonists of H2AX - cell viability counter screen (AID 1224847; calls by dose curve; note: nearly all actives have a fitted effect of over 30% in size; note: potency is the fitted concentration of half-maximal effect)
In short: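 CHO-K1 wt, 1000 cells/well, o/n 37C; cpds 15 conc, 3 h 37C, 0.76% DMSO; CellTiter-Glo, 30 min RT, luminescence.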

[12] = qHTS assay to identify small molecule antagonists of the estrogen related receptor (ERR) signaling pathway from Tox21 library (AID 1224848); note: nearly all actives have a fitted effect of over 50% in size; note: potency is the fitted concentration of half-maximal effect
In short: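 First, 2,000 ERR cells per well were plated and held 6 h at 37 C/5% CO2. Next, compounds in DMSO were pinned in and left 18 h at 37 C. Finally, ONE-Glo was added and luminescence read after 30 min at room temperature.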

[13] = qHTS assay to identify small molecule agonists of the estrogen related receptor (ERR) signaling pathway from Tox21 library (AID 1224849; calls by dose curve; note: nearly all actives have a fitted effect of over 15% in size); conditions: ERR reporter cell line, ONE-Glo luciferase, 18 h; at 92.4 µM (top of the series) unless noted
In short: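 Luminescence readout (ONE-Glo, 30 min RT) after 18 h compound exposure at 37 C of NTP-supplied ERR reporter cells; cells were plated 6 h before compound addition by pin tool.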

[14] = qHTS RealTime-Glo MT Cell Viability Assay in HepG2 cells - 24 hour (AID 1224867); note: nearly all actives have a fitted effect of over 50% in size; note: potency is the fitted concentration of half-maximal effect
In short: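 HepG2 cells were seeded at 600 cells/well together with NanoLuc luciferase and a cell-permeant prosubstrate, preincubated 5 h at 37 C/5% CO2, then pin-dosed with compounds in DMSO. Nonlytic luminescence from viable cells was read at each time point.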

[15] = qHTS RealTime-Glo MT Cell Viability Assay in HEK293 cells - 32 hour (AID 1224868); note: nearly all actives have a fitted effect of over 50% in size; note: potency is the fitted concentration of half-maximal effect
In short: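 HEK293 cells were seeded at 600 cells/well together with NanoLuc luciferase and cell-permeant prosubstrate, preincubated 5 h at 37 C/5% CO2, then given compound in DMSO by pintool. Luminescence from viable-cell prosubstrate reduction was read repeatedly over 40 h.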

[16] = A CellTox Green Cytotoxicity Assay to monitor cytotoxicity in HEK293 cells - 0 hour (AID 1224869); note: nearly all actives have a fitted effect of over 50% in size
In short: (§1)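 Read-out: fluorescence of a cell-impermeant cyanine dye staining DNA of dead cells, proportional to cytotoxicity. HEK293, 600 cells/well with reagent, compound (23 nL DMSO) added after 5 h; reads at 0, 8, 16, 24, 32, 40 h.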

[17] = qHTS RealTime-Glo MT Cell Viability Assay in HepG2 cells - 40 hour (AID 1224870); note: nearly all actives have a fitted effect of over 50% in size; note: potency is the fitted concentration of half-maximal effect
In short: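 HepG2 cells mixed with RealTime-Glo MT reagents (NanoLuc plus cell-permeant prosubstrate) were seeded at 600 cells/well, incubated 5 h at 37 C/5% CO2, then pinned with compounds in DMSO; nonlytic luminescence tracked viability during 40 h treatment.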

[18] = A CellTox Green Cytotoxicity Assay to monitor cytotoxicity in HEK293 cells - 40 hour (AID 1224871); note: nearly all actives have a fitted effect of over 45% in size; note: potency is the fitted concentration of half-maximal effect
In short: as §1

[19] = biological target: Thyrotropin receptor (Homo sapiens) (UniProt P16473); assay: qHTS assay to identify small molecule agonists of the thyroid stimulating hormone receptor (TSHR) signaling pathway (AID 1224843; calls by dose curve; note: nearly all actives have a fitted effect of over 45% in size)
Thyrotropin receptor (Homo sapiens), sequence (P16473 whole entry, looked up): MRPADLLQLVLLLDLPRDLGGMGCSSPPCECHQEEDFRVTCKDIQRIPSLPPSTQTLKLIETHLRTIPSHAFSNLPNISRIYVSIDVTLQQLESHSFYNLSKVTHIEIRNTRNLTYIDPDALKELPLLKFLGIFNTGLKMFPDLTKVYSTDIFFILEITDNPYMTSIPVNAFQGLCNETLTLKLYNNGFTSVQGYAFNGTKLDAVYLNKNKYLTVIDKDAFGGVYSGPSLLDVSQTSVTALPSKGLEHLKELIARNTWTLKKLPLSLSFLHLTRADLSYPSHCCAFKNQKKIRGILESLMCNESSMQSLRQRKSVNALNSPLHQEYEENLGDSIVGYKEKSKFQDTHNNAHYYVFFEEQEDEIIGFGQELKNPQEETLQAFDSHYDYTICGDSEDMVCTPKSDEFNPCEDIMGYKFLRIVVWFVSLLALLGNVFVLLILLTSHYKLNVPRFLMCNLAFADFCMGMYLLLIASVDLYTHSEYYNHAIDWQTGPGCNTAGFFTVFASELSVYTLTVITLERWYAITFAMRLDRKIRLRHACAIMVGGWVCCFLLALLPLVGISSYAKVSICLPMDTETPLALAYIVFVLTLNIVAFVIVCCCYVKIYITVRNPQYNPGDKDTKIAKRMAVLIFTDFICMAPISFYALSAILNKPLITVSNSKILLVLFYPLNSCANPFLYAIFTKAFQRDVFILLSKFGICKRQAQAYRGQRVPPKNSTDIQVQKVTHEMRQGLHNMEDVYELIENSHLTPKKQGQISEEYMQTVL
In short: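 Compounds are titrated over 15 concentrations, in triplicate, onto TSHR-HEK293 cells seeded at 800/well. Plates sit 30 min at room temperature before cAMP-d2 and anti-cAMP cryptate are added; signal is read after a further hour.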

[20] = qHTS assay to identify small molecule antagonists of the estrogen related receptor signaling pathway with the pleiotropic PPARgamma coactivator (PGC) from Tox21 10K library (AID 1224841; call rule not given here)
In short: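 Luminescence read-out (One-Glo luciferase reagent, 30 min at room temperature) from PGC/ERR cells exposed to DMSO-dissolved test compounds for 18 h at 37 C; cells, 2,000 per well, had been preincubated 6 h before compound transfer.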

SMILES | Potency [1] | Potency [2] | Potency [3] | Potency [4] | Potency [5] | Potency [6] | Potency [7] | Potency [8] | Potency [9] | Potency [10] | Potency [11] | Potency [12] | activity change, positive = activation [13] | Potency [14] | Potency [15] | Potency [16] | Potency [17] | Potency [18] | Potency [19] | Potency [20]
CC(C)NCC(O)c1ccccc1Cl (stereo not drawn) | inactive | inactive | inactive | inactive | inactive | inactive | inactive | inactive | inactive | inactive | inactive | inactive | 0.518% [at 42.5 µM] | inactive | inactive | inactive | inactive | inactive | – | –
CCCCc1ccccc1 | inactive | inactive | inactive | inactive | inactive | inactive | – | inactive | inactive | – | inactive | – | – | inactive | inactive | inactive | inactive | inactive | inactive | –
C=CC(=O)[O][Sn]([CH2]CCC)([CH2]CCC)[CH2]CCC | 35600 nM (active) | 1220 nM (active) | 1930 nM (active) | 486 nM (active) | inactive | 1720 nM (active) | inactive | 977 nM (active) | – | – | 1420 nM (active) | 1370 nM (active) | -66.8% | 436 nM (active) | 389 nM (active) | inactive | 389 nM (active) | 871 nM (active) | – | –
OCC(Br)CBr (stereo not drawn) | inactive | inactive | inactive | inactive | inactive | inactive | – | inactive | inactive | inactive | inactive | – | – | inactive | inactive | inactive | inactive | inactive | inactive | –
C#CCO | inactive | inactive | inactive | inactive | inactive | inactive | – | inactive | inactive | inactive | inactive | – | – | inactive | inactive | inactive | inactive | inactive | inactive | –
CN(C)CCc1c[nH]c2ccccc12 | inactive | inactive | inactive | inactive | inactive | inactive | – | inactive | inactive | inactive | inactive | – | – | inactive | inactive | inactive | inactive | inactive | inactive | –
CC(Cl)CCl (stereo not drawn) | inactive | inactive | inactive | inactive | inactive | inactive | – | inactive | inactive | inactive | inactive | – | – | inactive | inactive | inactive | inactive | – | inactive | –
CCC(C)Br (stereo not drawn) | inactive | inactive | inactive | inactive | inactive | inactive | – | inactive | inactive | inactive | inactive | – | – | inactive | inactive | inactive | inactive | inactive | inactive | –
CN1C2CCC(C)(C)C1CC(OC(=O)C(O)(c1cccs1)c1cccs1)C2 (stereo not drawn) | inactive | inactive | inactive | inactive | inactive | inactive | – | inactive | inactive | inactive | inactive | – | – | inactive | inactive | inactive | inactive | inactive | inactive | –
COP(=S)(NC(C)C)Oc1ccc(C)cc1[N+](=O)[O-] (stereo not drawn) | inactive | inactive | inactive | inactive | 6860 nM (active) | inactive | – | inactive | inactive | inactive | – | – | – | inactive | inactive | inactive | inactive | inactive | – | –
CCCCCCC[CH2][Sn]([Cl])([Cl])[CH2]CCCCCCC | inactive | inactive | inactive | inactive | inactive | – | inactive | – | – | – | inactive | 61100 nM (active) | -59.9% | inactive | inactive | inactive | inactive | inactive | inactive | 27300 nM (active)
CC(C)Br | inactive | inactive | inactive | inactive | inactive | inactive | – | inactive | – | inactive | inactive | – | – | inactive | inactive | inactive | inactive | inactive | inactive | –
CC(C)[C@@H](Nc1ccc(C(F)(F)F)cc1Cl)C(=O)OC(C#N)c1cccc(Oc2ccccc2)c1 (stereo partly drawn) | inactive | inactive | inactive | inactive | inactive | inactive | – | inactive | inactive | – | – | – | – | inactive | – | inactive | inactive | – | – | –
CCO/N=C(\CC)C1=C(O)CC(c2c(C)cc(C)cc2C)CC1=O (stereo not drawn) | inactive | inactive | inactive | inactive | inactive | inactive | – | inactive | – | inactive | inactive | – | – | inactive | – | – | inactive | inactive | – | –
NC1CCC(CC2CCC(N)CC2)CC1 (stereo not drawn) | inactive | inactive | inactive | inactive | inactive | – | – | inactive | – | inactive | inactive | – | – | inactive | – | – | inactive | inactive | – | –
